± gives the standard deviation of the averaged measurements.

These results are taken from the supplement of paper PMC7156485.
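Also: TDF denotes transformed human dermal fibroblasts of mesenchymal origin.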

The assay concerns HCC1569. Kind of assay: cell number relative to DMSO (% of DMSO); higher = more cells (less growth inhibition / toxicity). Conditions: concentration: 10 µM; 24 h. An outline of the steps: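 For HCC1569 and TDF cells, compounds at 10 µM were applied for 24 h at 37 °C in triplicate in 384-well plates. Cells were fixed in 3.7% formaldehyde, stained for H1.0 and with DAPI, and imaged at ×10 over six fields per well. The endpoint, H1.0 nuclear intensity or cell number, is shown as percent of the plate control using the median of replicates. Positional effects were smoothed for HCC1569 only.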
`CCOC(=O)C(C)(C)Oc1ccc(Cl)cc1` [Clofibrate]: the cell number stood at 102 ± 2.9.

For `C=CC(C)(O)CCC1C(=C)CCC2C(C)(C)CCCC12C` (stereo unspecified) [Manool], the cell number is 104.

As for `NC(CCC(=O)NC(CSN=O)C(=O)NCC(=O)O)C(=O)O` (stereo unspecified) [S-Nitrosoglutathione], the cell number is 104.

Molecule `CS(=O)(=O)c1ccc(-c2cc(Br)sc2-c2ccc(F)cc2)cc1` had a cell number of 99.9.

With `Br.CN(C)CCCC1(c2ccc(F)cc2)OCc2cc(C#N)ccc21` (stereo unspecified) [Citalopram hydrobromide], the cell number was 101.

In the case of `Cn1ccnc1` [1-Methylimidazole], the cell number is 103.

Take `CC(C)(C)C(=O)OCOC(=O)[C@@H]1N2C(=O)[C@@H](/N=C/N3CCCCCC3)[C@H]2SC1(C)C`: the cell number worked out at 84.7.

Turning to `CCCCCC#CCC#CCC#CCC#CCCCC(=O)O` [5,8,11,14-Eicosatetraynoic acid], the cell number was 105.

In turn, `COC(=O)c1c(C)[nH]c(C)c1C(=O)c1ccccc1Cc1ccccc1` yielded a cell number of 102.

In the case of `CNCCC(Oc1ccccc1OC)c1ccccc1.Cl` (stereo unspecified) [Nisoxetine.HCl], the cell number worked out at 105.

For `CCC=CCC=CCC=CCC=CCC=CCCCC(=O)O`, the cell number is 98.

The molecule `Cc1nc(N)sc1-c1ccnc(Nc2ccc(N3CCOCC3)cc2)n1` had a cell number of 62.2.

`Cn1c(=O)c(-c2c(Cl)cccc2Cl)cc2cnc(Nc3ccc(N4CCOCC4)cc3)nc21` yielded a cell number of 52.7.

Turning to `Cc1[nH]c2ccccc2c1CC(=O)N[C@@H](Cc1ccccc1)C(=O)N(C)c1ccccc1`, the cell number was 100.

Molecule `CCCC1=C(c2ccc(O)cc2)N(c2ccc(O)cc2)NC1=C1C=CC(=O)C=C1` [1,3,5-tris(4-hydroxyphenyl)-4-propyl-1H-pyrazole] gave a cell number of 98.3.

For `O=c1c(-c2ccc(O)cc2)coc2cc(OC3OC(CO)C(O)C(O)C3O)cc(O)c12` (stereo unspecified) [Genistin], the cell number was found to be 103.

In turn, `NC(N)=NC(N)=Nc1ccccc1` [1-Phenylbiguanide] registered a cell number of 105.

`CC(=O)OCC(CCn1cnc2cnc(N)nc21)COC(C)=O` [Famciclovir] yielded a cell number of 103.

With `N=C(N)c1ccc(OCCCCCOc2ccc(C(=N)N)cc2)cc1.O=S([O-])OCCO.O=S([O-])OCCO` [Pentamidine isethionate], the cell number came to 93.1.

In turn, `O=c1cc(-c2ccccc2)oc2cc(O)c(O)cc12` [6,7-Dihydroxyflavone] came in with a cell number of 102.

Regarding `O=C(c1ccc(OCCN2CCCCC2)cc1)c1c(-c2ccc(O)cc2)sc2cc(O)ccc12` [Raloxifene], the cell number was determined as 95.5.

In turn, `CC(=O)Oc1ccccc1C(=O)Oc1ccc(CO[N+](=O)[O-])cc1` [4-[(nitrooxy)methyl]phenyl 2-(acetyloxy)benzoate] showed a cell number of 50.1.

Consider `NS(=O)(=O)c1cc2c(cc1Cl)NCNS2(=O)=O` [Hydrochlorothiazide], for which the cell number was 105.

`CC1(C)CC=C(c2ccccc2)c2cc(/C=C/c3ccc(C(=O)O)cc3)ccc21` displayed a cell number of 99.1.

With `COc1c(O)cc2oc(-c3ccc(O)cc3)cc(=O)c2c1O` [5,7-dihydroxy-2-(4-hydroxyphenyl)-6-methoxy-4H-chromen-4-one], the cell number is 92.6.

`CCCCCCCCC=CCCCCCCCC(=O)NCCO` [N-Oleoylethanolamine]: the cell number was found to be 99.9.

The molecule `CN1CCN(CC(=O)N2c3ccccc3C(=O)Nc3cccnc32)CC1.Cl.Cl` [Pirenzepine.2HCl] had a cell number of 101.

`CCCCC#Cc1nc(N)c2ncn(C3OC(C(=O)NCC)C(O)C3O)c2n1` (stereo unspecified) came in with a cell number of 93.3.

For `NS(=O)(=O)c1cc2c(cc1Cl)NC(C1CC3C=CC1C3)NS2(=O)=O` (stereo unspecified) [Cyclothiazide], the cell number was determined as 100.

As to `Cl.NC(N)=NC(N)=Nc1cccc(Cl)c1` [1-(m-Chlorophenyl)-biguanide hydrochloride], the cell number was 102.

`O=C(Nc1cccc(Cl)c1)Nc1ncc(CCNc2ncnc3ccsc23)s1` returned a cell number of 66.1.

On to `Cc1cc(C(C)(C)C)c(O)c(C)c1CC1=NCCN1.Cl` [Oxymetazoline hydrochloride], for which the cell number stood at 104.

`N[C@@H](Cc1cc(I)c(Oc2cc(I)c(O)c(I)c2)c(I)c1)C(=O)O` [L-thyroxine]: the cell number was 103.

`COc1nccc(-c2c(-c3ccc(F)cc3)ncn2C2CCNCC2)n1` returned a cell number of 93.7.

`COc1ccc(-c2nn3c(-c4ccccn4)nnc3s2)cc1OC` yielded a cell number of 98.

`CCOC(=O)c1cnc2c(cnn2CC)c1NN=C(C)C` [Etazolate] displayed a cell number of 102.
